For nine compounds, growth results are on record in PubChem BioAssay (NCI).

About 83,000 compounds went through this panel and 20% of them were active in at least one assay; those are over-represented in the sample as a whole.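 Single-dose data. Exposure time 48 hours. Values below 10 considered active.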 Values without a mark were called inactive. Activity calls are given as the source filed them.

What all share (assay): NCI-60 one-dose screen, 48 h (100 = growth as untreated, 0 = no growth, -100 = all killed)
What all share (settings): 10 µM unless noted

Test [1] relates to EKVX NSCLC.
The test system of test [2] is SN12C renal.
In test [3] the test system is UO-31 renal.
The subject of test [4] is TK-10 renal.
The test system of test [5] is ACHN renal.
For test [6], the system named is CAKI-1 renal.
The subject of test [7] is CCRF-CEM leukemia.
For test [8], the system named is RPMI-8226 leukemia.
Test [9] deals with OVCAR-8 ovarian.
In test [10] the test system is OVCAR-4 ovarian.
Test [11] relates to SK-OV-3 ovarian.
Test [12] concerns IGROV1 ovarian.
For test [13], the system named is OVCAR-3 ovarian.
Test [14] deals with HS 578T breast.
Test [15] relates to NCI/ADR-RES ovarian.
The test system of test [16] is A498 renal.
The test system of test [17] is MOLT-4 leukemia.
In test [18] the test system is SR leukemia.
For test [19], the system named is OVCAR-5 ovarian.

Consider `CC1(C)CC(=O)C(c2c(-c3ccccc3)[nH]c3[nH]c(=S)[nH]c(=O)c23)=C(O)C1`, for which the growth in [1] is 89.8%; in test [2], 99%; in test [3], 90.9%; in test [4] it was 107%; in test [5], 97.3%; in [6], 125%. Further, the growth is 92% in test [7]; 101% in test [8]; 100% in test [9]; 114% in test [10]; 114% in test [11]; 132% in [12]. Also, the growth in [13] is 124%; in test [14], 123%; in test [15], 108%.

For the compound `CCN(CC)CCCC(C)N/C(=C1\C(=O)NC(=O)\C1=C(/NC(C)CCCN(CC)CC)c1cccc(OC)c1)c1cccc(OC)c1` (stereo unspecified), the growth in [2] is 9.96% (active); in [3] it was -83.8% (active); in test [4], -23.4% (active); in [5] it was -29% (active); in test [6], 61.4%; in [16], 60.2%. Also, the growth is -28.1% (active) in [7]; -10.5% (active) in test [17]; -25.1% (active) in test [18]; -35.7% (active) in test [8]; 5.58% (active) in test [9]; 1.93% (active) in test [19]. For the same compound, the growth in test [10] is -23.3% (active); in [11] it was 11.8%; in [12], -18.5% (active); in test [13], -11.3% (active); in test [14] it was 38.4%; in test [15] it was 2.36% (active).

With `O=C(/C=C\c1ccc2ccccc2n1)c1cc(Cl)ccc1O`, the growth in test [1] was 85.9%; in test [2], 110%; in test [3], 65.2%; in [4], 95.1%; in test [5], 89.5%; in [6], 44.9%. Moreover, the growth in [16] was 113%; in test [17], 54.2%; in [9], 63.6%; in test [19], 81.3%; in [10], 73.6%; in [11], 111%. The growth in test [12] was 86.1%; in test [13], 43.5%; in test [14] it was 95.1%; in test [15] it was 60.4%.

For `CCCCCCCCCCCCCCCC(=O)OCC1OC(n2cnc3c(=S)nc(N)[nH]c32)C(OC(=O)CCCCCCCCCCCCCCC)C1OC(=O)CCCCCCCCCCCCCCC` (stereo unspecified), the growth in test [1] was 48.6%; in test [2], 84.2%; in [3] it was 50%; in test [4], 35.7%; in test [5], 75%; in test [6], 49.4%. Besides, the growth in test [16] was 116%; in [7], 15.9%; in [17], -24% (active); in test [18] it was 11.4%; in test [8], 30.1%; in test [9] it was 55.8%. Besides, the growth in [19] was 52.1%; in [10], 78.3%; in test [11], 20.8%; in [12], 77.1%; in test [13], 50%; in test [14] it was 119%. Also, the growth in test [15] was 39.4%.

For the compound `CCCCCCCCCCCCCC(=O)C(C)N` (stereo unspecified), the growth in test [1] is 5.65% (active); in test [2] it was 5.02% (active); in [3] it was 64.9%; in [4], 48.5%; in [5], 39.2%; in test [6], 77.6%. The growth is 60.2% in test [7]; 46.8% in test [17]; -2.57% (active) in test [18]; 31.9% in test [8]; 89.9% in test [9]; 68.7% in test [19]. The growth in test [10] was 14.3%; in [12] it was 53.2%; in test [13], 73.6%; in test [14] it was 70.6%; in [15], 75.8%.

Consider `CCCCCCCCSC1=CC(=O)C(OC)=C(OC)C1=O`, for which the growth in [1] is 43.8%; in test [2], 10.7%; in [3] it was -92.7% (active); in test [4], -99.3% (active); in [5], -77.8% (active); in test [6], -45.6% (active). Further, the growth in [7] is -15.8% (active); in test [17] it was -5.17% (active); in test [8], -24.5% (active); in test [9], -9.18% (active); in test [19], 28%; in [10] it was 21.5%. In addition, the growth in test [11] was 86.4%; in test [12], 43.2%; in test [13], -40.8% (active); in test [14] it was 63%; in [15], -27.1% (active).

As for `CC[C@]12C=CCN3CC[C@@]4(c5ccc(OC)cc5N(C)[C@H]4[C@@](O)(C(=O)OC)[C@@H]1OC(=O)CCC(=O)N[C@@H](Cc1c[nH]c4ccccc14)C(=O)OC)[C@@H]32`, the growth was 93.3% in test [1]; 71.5% in test [2]; 83% in [3]; 87.4% in test [4]; 93% in [5]; 108% in test [6]. The growth in [16] was 83.4%; in test [7] it was 28.9%; in test [17], -35.5% (active); in test [18], -43.1% (active); in test [8], -33.4% (active); in test [9] it was 93.9%. In addition, the growth in test [19] was 90.8%; in test [10], 89.9%; in test [11] it was 100%; in test [12], 101%; in test [13] it was 86.4%; in test [14], 79.4%. Further, the growth in test [15] was 105%.

In the case of `Cc1ccc(/C=C2\Oc3cc(OCC(=O)c4ccc(Cl)cc4)ccc3C2=O)cc1`, the growth is 107% in test [1]; 116% in test [2]; 73.6% in [3]; 130% in [4]; 101% in test [6]; 113% in [16]. Also, the growth in test [7] was 176%; in [17], 102%; in [18] it was 94.7%; in test [8], 248%; in test [9], 92.9%; in [19] it was 102%. The growth in [10] is 119%; in [11], 115%; in test [12], 57.1%; in test [13], 94.9%; in test [14] it was 95.4%.

Consider `O=C(CCCCN1CCOCC1)Nc1ccc(Cn2nnc3c2C(=O)c2nnn(Cc4ccc(NC(=O)CCCCN5CCOCC5)cc4)c2C3=O)cc1`, for which the growth in test [2] was -46.6% (active); in [3], 10.5%; in test [4] it was 13.6%; in [5], -4.59% (active); in test [6] it was 7.17% (active); in test [16], -91.1% (active). For the same compound, the growth was -1.29% (active) in [7]; -37.3% (active) in test [17]; -22.2% (active) in test [18]; -18% (active) in test [8]; -36.2% (active) in [9]; -23% (active) in test [19]. Moreover, the growth in test [10] is -73.9% (active); in test [11] it was -68.2% (active); in test [12] it was -68.3% (active); in test [13], -58.2% (active); in test [14], 12.5%; in test [15] it was 11%.
